Values joined by “and” are separate entries in the source; they are usually repeats but may differ in a detail not shown here. Equal values may be shown once. About 2,000 (36%) of roughly 5,500 compounds were called active. Inconclusive results (about 18%) are left out. Cut-off read from the data, not from the text of the source: active = normalized growth mostly below about 0.91 (no sharp cut-off); inconclusive = no clear call, values can overlap the other calls; inactive = mostly above about 0.92. The list shows a part of the results.
Test: chemical genetic growth profiling, strain panel (AID 1159580);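 note: tested at 20 µM; growth read once vehicle control cultures reached saturation at 30 °C; 1 = growth at the plate median or of vehicle wells; lower values mean less growth of the strain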
Conditions: S. cerevisiae deletion strains, growth OD

Measured: normalized growth

CN1CCCCC1c1ccc(-c2cccnc2)nc1 (stereo not given)
inactive: locus YAL013W, strain DEP1, hits give low values 1.01 | locus YAL021C, strain ccr4, hits give low values 0.987 | locus YAL026C, strain drs2, hits give low values 0.965 | locus YAL030W, strain snc1, hits give low values 0.984 | locus YBL061C, strain skt5, hits give low values 0.975 | locus YBR009C, strain hhf1, hits give low values 0.938 | locus YBR021W, strain FUR4, hits give low values 1.1 | locus YBR023C, strain chs3, hits give low values 0.99 | locus YBR171W, strain sec66, hits give low values 0.971 | locus YBR229C, strain ROT2, hits give low values 1.02 | locus YBR231C, strain swc5, hits give low values 0.982 | locus YBR279W, strain paf1, hits give low values 0.984 | locus YCL011C, strain gbp2, hits give low values 0.964 | locus YCL016C, strain dcc1, hits give low values 0.997 | locus YCL029C, strain bik1, hits give low values 0.97 | locus YCL061C, strain MRC1, hits give low values 0.98 | locus YCL069W, strain vba3, hits give low values 0.979 | locus YCR088W, strain abp1, hits give low values 0.994 | locus YDL005C, strain med2, hits give low values 0.964 | locus YDL035C, strain GPR1, hits give low values 1.01 | locus YDL040C, strain nat1, hits give low values 0.983 | locus YDL074C, strain BRE1, hits give low values 1.01 | locus YDL101C, strain DUN1, hits give low values 1.02 | locus YDL134C, strain PPH21, hits give low values 1.1 | locus YDL185W, strain tfp1, hits give low values 0.959 | locus YDL192W, strain arf1, hits give low values 0.983 | locus YDR001C, strain nth1, hits give low values 0.962 | locus YDR069C, strain doa4, hits give low values 0.962 | locus YDR101C, strain arx1, hits give low values 0.999 | locus YDR137W, strain rgp1, hits give low values 0.975 | locus YDR150W, strain NUM1, hits give low values 1.01 | locus YDR159W, strain sac3, hits give low values 0.927 | locus YDR162C, strain NBP2, hits give low values 1.07 | locus YDR195W, strain ref2 0.929 | locus YDR297W, strain sur2, hits give low values 0.967 | locus YDR318W, strain mcm21, hits give low values 1 | locus YDR334W, strain swr1, hits give low values 0.971 | locus YDR335W, strain msn5, hits give low values 0.99 | locus YDR388W, hits give low values 0.997 | locus YDR392W, strain spt3, hits give low values 0.874 | locus YDR502C, strain sam2, hits give low values 1.01 | locus YEL003W, strain gim4, hits give low values 0.979 | locus YEL037C, strain rad23, hits give low values 0.985 | locus YEL061C, strain CIN8 (second series), hits give low values 0.97 | locus YEL061C, strain CIN8, hits give low values 1.01 | locus YER015W, strain faa2, hits give low values 0.965 | locus YER016W, strain bim1, hits give low values 0.994 | locus YER110C, hits give low values 1 | locus YER111C, strain swi4, hits give low values 0.974 | locus YER155C, strain BEM2 (second series), hits give low values 0.971 | locus YER155C, strain BEM2, hits give low values 1.01 | locus YER167W, strain BCK2, hits give low values 1.03 | locus YFR010W, strain ubp6, hits give low values 0.969 | locus YGL078C, strain dbp3, hits give low values 0.996 | locus YGL086W, strain mad1, hits give low values 1.03 | locus YGL167C, strain pmr1, hits give low values 0.956 | locus YGL173C, strain kem1, hits give low values 0.973 | locus YGL227W, strain vid30, hits give low values 0.97 | locus YGL240W, strain doc1, hits give low values 0.965 | locus YGL248W, strain PDE1, hits give low values 1.01 | locus YGL253W, strain hxk2, hits give low values 0.992 | locus YGR135W, strain pre9, hits give low values 0.981 | locus YGR229C, strain SMI1, hits give low values 1.08 | locus YGR252W, strain gcn5, hits give low values 1.05 | locus YHR013C, strain ard1, hits give low values 0.929 | locus YHR027C, strain rpn1, hits give low values 0.984 | locus YHR030C, strain SLT2, hits give low values 0.995 and 1 | locus YHR079C, strain IRE1 (second series), hits give low values 0.998 | locus YHR079C, strain IRE1, hits give low values 0.988 | locus YHR094C, strain hxt1, hits give low values 1.02 | locus YHR129C, strain ARP1, hits give low values 1.02 | locus YHR142W, strain chs7, hits give low values 1 | locus YHR200W, strain rpn10, hits give low values 0.984 | locus YIL066C, strain RNR3, hits give low values 1.05 | locus YIL073C, strain SPO22, hits give low values 1.02 | locus YIL125W, strain kgd1, hits give low values 0.998 | locus YIR030C, strain dcg1, hits give low values 0.995 | locus YJL092W, strain hpr5, hits give low values 0.985 | locus YJL095W, strain BCK1 (second series), hits give low values 0.998 | locus YJL095W, strain BCK1, hits give low values 1.07 and 1.03 | locus YJL115W, strain asf1, hits give low values 0.991 | locus YJL129C, strain trk1, hits give low values 0.983 | locus YJL134W, strain LCB3, hits give low values 0.996 | locus YJL154C, strain vps35, hits give low values 0.994 | locus YJL164C, strain tpk1, hits give low values 1.02 | locus YJL166W, strain qcr8, hits give low values 0.983 | locus YJL168C, strain set2, hits give low values 0.996 | locus YJL187C, strain SWE1 (second series), hits give low values 1.04 | locus YJL187C, strain SWE1, hits give low values 0.979 | locus YJR043C, strain POL32, hits give low values 1.04 | locus YJR066W, strain TOR1, hits give low values 0.951 | locus YKL009W, strain mrt4, hits give low values 0.986 | locus YKL068W, hits give low values 0.997 | locus YKL085W, strain MDH1 (second series), hits give low values 1.01 | locus YKL085W, strain MDH1, hits give low values 1.01 | locus YKL160W, strain elf1, hits give low values 1.01 | locus YKL190W, strain CNB1, hits give low values 1.02 | locus YKR001C, strain vps1, hits give low values 0.996 | locus YKR026C, strain gcn3, hits give low values 0.967 | locus YKR091W, strain srl3, hits give low values 0.969 | locus YLL001W, strain dnm1, hits give low values 1 | locus YLL026W, hits give low values 1 | locus YLL041C, strain sdh2, hits give low values 0.991 | locus YLR027C, strain aat2, hits give low values 0.979 | locus YLR039C, strain RIC1, hits give low values 1.07 | locus YLR058C, strain SHM2, hits give low values 1.02 | locus YLR102C, strain apc9, hits give low values 0.999 | locus YLR113W, strain HOG1, hits give low values 1.03 | locus YLR221C, strain rsa3, hits give low values 0.994 | locus YLR258W, strain gsy2, hits give low values 0.985 | locus YLR262C, strain YPT6 (second series), hits give low values 1.01 | locus YLR262C, strain YPT6, hits give low values 1.04 | locus YLR268W, strain sec22, hits give low values 1.01 | locus YLR320W, strain mms22, hits give low values 0.993 | locus YLR330W, strain CHS5, hits give low values 1.01 | locus YLR342W, strain FKS1 (second series), hits give low values 1.06 | locus YLR342W, strain FKS1, hits give low values 0.971 | locus YLR357W, strain rsc2, hits give low values 0.968 | locus YLR370C, strain arc18, hits give low values 0.966 | locus YLR371W, strain rom2, hits give low values 0.971 | locus YLR384C, strain iki3, hits give low values 0.993 | locus YLR418C, strain cdc73, hits give low values 1.05 | locus YML016C, strain PPZ1, hits give low values 1.01 | locus YML032C, strain rad52, hits give low values 0.997 | locus YML120C, strain ndi1, hits give low values 0.984 | locus YML124C, strain tub3, hits give low values 0.998 | locus YMR058W, strain fet3, hits give low values 0.97 | locus YMR078C, strain ctf18, hits give low values 0.999 | locus YMR125W, strain sto1, hits give low values 0.942 | locus YMR129W, hits give low values 0.974 | locus YMR205C, strain PFK2, hits give low values 0.934 | locus YMR223W, strain ubp8, hits give low values 0.987 | locus YMR231W, strain pep5, hits give low values 0.967 | locus YMR307W, strain GAS1, hits give low values 1.19 | locus YNL067W, strain RPL9B, hits give low values 1.05 | locus YNL071W, strain lat1, hits give low values 0.993 | locus YNL183C, strain NPR1, hits give low values 0.979 | locus YNL209W, strain ssb2, hits give low values 0.966 | locus YNL233W, strain BNI4, hits give low values 1.07 | locus YNL248C, strain rpa49, hits give low values 1.02 | locus YNL250W, strain rad50, hits give low values 0.988 | locus YNL271C, strain bni1, hits give low values 0.988 | locus YNL298W, strain CLA4, hits give low values 1 | locus YNL307C, strain MCK1, hits give low values 1 | locus YNL322C, strain KRE1 (second series), hits give low values 0.971 | locus YNR049C, strain mso1, hits give low values 0.986 | locus YNR052C, strain pop2, hits give low values 0.993 | locus YOL006C, strain TOP1, hits give low values 1.11 | locus YOL012C, strain htz1 1.24 | locus YOL147C, strain pex11, hits give low values 1.01 | locus YOR001W, strain rrp6, hits give low values 1.02 | locus YOR061W, strain CKA2, hits give low values 1.01 | locus YOR069W, strain VPS5, hits give low values 1 | locus YOR070C, strain gyp1, hits give low values 0.997 | locus YOR080W, strain dia2, hits give low values 0.966 | locus YOR083W, strain WHI5, hits give low values 1.01 | locus YOR106W, strain vam3, hits give low values 1 | locus YOR136W, strain idh2, hits give low values 0.995 | locus YOR144C, strain elg1, hits give low values 1.01 | locus YOR184W, strain ser1, hits give low values 1.02 | locus YOR231W, strain MKK1, hits give low values 0.992 | locus YOR265W, strain rbl2, hits give low values 1.01 | locus YOR270C, strain vph1, hits give low values 0.974 | locus YOR290C, strain snf2, hits give low values 0.923 | locus YOR316C, strain cot1, hits give low values 0.99 | locus YPL051W, strain arl3, hits give low values 1.01 | locus YPL078C, strain atp4, hits give low values 0.999 | locus YPL106C, strain sse1, hits give low values 0.934 | locus YPL240C, strain hsp82, hits give low values 0.981 | locus YPL256C, strain CLN2, hits give low values 0.977 | locus YPR119W, strain clb2, hits give low values 1 | locus YPR141C, strain kar3, hits give low values 0.986 | locus YPR163C, strain tif3, hits give low values 0.998 | locus YPR167C, strain met16, hits give low values 0.999 | strain wtn01, hits give low values 0.983

Source: PubChem BioAssay AID1159580 (chemical genetic matrix, 2015)
